Results as given in PubChem BioAssay AID1159580 (chemical genetic matrix, 2015).
About 2,000 (36%) of roughly 5,500 compounds were called active. Another 18% or so got no clear call; they are omitted. No stated cut-off is given here; in the data, active means normalized growth mostly below about 0.91 (no sharp cut-off); inconclusive means no clear call, values can overlap the other calls; inactive means mostly above about 0.92. The list shows a part of the results.

Experiment: chemical genetic growth profiling, strain panel (AID 1159580);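 further: tested at 20 µM; growth read once vehicle control cultures reached saturation at 30 °C; 1 = growth at the plate median or of vehicle wells; lower values mean less growth of the strain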
Details: S. cerevisiae deletion strains, growth OD

Measured: normalized growth

CCCCCCc1cc2c(C)cc(=O)oc2cc1O
inactive: locus YAL013W, strain DEP1, active compounds read low 0.979 | locus YCL061C, strain MRC1, active compounds read low 0.968 | locus YDL101C, strain DUN1, active compounds read low 1.02 | locus YDL134C, strain PPH21, active compounds read low 0.976 | locus YDR150W, strain NUM1, active compounds read low 0.996 | locus YEL061C, strain CIN8, active compounds read low 0.966 | locus YGR078C, strain PAC10, active compounds read low 0.996 | locus YGR229C, strain SMI1, active compounds read low 0.976 | locus YHR030C, strain SLT2, active compounds read low 0.922 | locus YJL187C, strain SWE1, active compounds read low 0.938 | locus YJR043C, strain POL32, active compounds read low 1.03 | locus YKL190W, strain CNB1, active compounds read low 0.959 | locus YLR058C, strain SHM2 (second series), active compounds read low 0.981 | locus YLR085C, strain ARP6, active compounds read low 0.864 | locus YML094W, strain GIM5, active compounds read low 0.918 | locus YMR219W, strain ESC1, active compounds read low 0.973 | locus YMR263W, strain SAP30, active compounds read low 0.976 | locus YMR307W, strain GAS1, active compounds read low 0.803 | locus YNL153C, strain GIM3, active compounds read low 0.965 | locus YNL298W, strain CLA4 (second series), active compounds read low 0.942 | locus YNL322C, strain KRE1, active compounds read low 0.989 | locus YNR030W, strain Alg12, active compounds read low 0.927 | locus YOL006C, strain TOP1, active compounds read low 0.863 | locus YPL055C, strain LGE1, active compounds read low 0.896 | locus YPL241C, strain CIN2, active compounds read low 0.932 | locus YPR135W, strain CTF4, active compounds read low 0.792
active: locus YBR229C, strain ROT2, active compounds read low 0.895 | locus YHR087W, strain rtc3, active compounds read low 0.725 | locus YJR075W, strain HOC1, active compounds read low 0.888 | locus YLR039C, strain RIC1, active compounds read low 0.721 | locus YLR262C, strain YPT6, active compounds read low 0.782
